In the supplement of paper PMC7393113 one finds mitochondrial superoxide data, which are given here for 23 compounds.

± gives the standard deviation of the averaged measurements.

The assay concerns iBMDM (immortalised mouse bone-marrow-derived macrophages), LPS-stimulated. In words: mitochondrial superoxide (MitoSOX fluorescence) fold increase over unstimulated control; higher = more LPS-induced mitochondrial ROS (less inhibition). Particulars: inhibitor concentration: 500 nM; LPS: 100 ng/ml; time after LPS: 1 h. In short, it runs like this: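 Immortalised mouse bone-marrow-derived macrophages in black 96-well plates were kept in phenol-red-free 1% FCS/DMEM for 20 h, pretreated 30 min with kinase inhibitors (500 nM), loaded with 1 μM MitoSox for 10 min and then given LPS (100 ng/ml). Fluorescence at excitation/emission 510/580 nm was read on a ClarioStar plate reader every 60 min for 4 h, with wells in triplicate. Mitochondrial superoxide is given as fold induction over untreated macrophages, averaged across replicates.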
Turning to `Oc1ccc2ccccc2c1SSc1c(O)ccc2ccccc12`, the mitochondrial superoxide came to 1.17 ± 0.049.
Compound `CNC(=O)Nc1ccc(-c2nc(N3CC4CCC(C3)O4)c3cnn(C4CCC5(CC4)OCCO5)c3n2)cc1` gave a mitochondrial superoxide of 1.26 ± 0.075.
As for `Cc1cc(Nc2ncc(Cl)c(Nc3ccccc3S(=O)(=O)C(C)C)n2)c(OC(C)C)cc1C1CCNCC1`, the mitochondrial superoxide came to 1.2 ± 0.013.
The value for `CC1(C)CNc2cc(NC(=O)c3cccnc3NCc3ccncc3)ccc21` [Motesanib Diphosphate (AMG-706)] was 1.55 ± 0.066.
Regarding `C=CC(=O)Nc1ccc2ncnc(Nc3cccc(Br)c3)c2c1`, the mitochondrial superoxide came out at 1.12 ± 0.053.
Compound `C=CC(=O)Nc1cccc(Oc2nc(Nc3ccc(N4CCN(C)CC4)cc3OC)ncc2Cl)c1` yielded a mitochondrial superoxide of 1.42 ± 0.03.
`Oc1cc(O)cc(/C=C/c2ccc(O)c(O)c2)c1` [Piceatannol] returned a mitochondrial superoxide of 1.13 ± 0.0055.
`Cc1nc(N)sc1-c1ccnc(Nc2ccc(N3CCOCC3)cc2)n1` displayed a mitochondrial superoxide of 1.49 ± 0.063.
Take `CC(=O)Nc1nc(C)c(-c2ccc(Cl)c(S(=O)(=O)NCCO)c2)s1`: the mitochondrial superoxide worked out at 1.02 ± 0.067.
The result for `O=C(c1ccc(/C=C/c2n[nH]c3ccccc23)cc1)N1CCNCC1` reads 1.09 ± 0.063; that for `Cn1cc(C2=C(c3ccc(Cl)cc3Cl)C(=O)NC2=O)c2ccccc21`, 1.46 ± 0.18; that for `CC1=C(C(=O)Nc2cc3cn[nH]c3cc2F)C(c2ccc(C(F)(F)F)cc2)CC(=O)N1` (stereo not drawn), 1.23 ± 0.085.
As for `O=C(NOC[C@H](O)CO)c1ccc(F)c(F)c1Nc1ccc(I)cc1F`, the mitochondrial superoxide turned out to be 1.589 ± 0.0074.
Regarding `C=CC(=O)Nc1cccc(Oc2nc(Nc3ccc(N4CCN(C)CC4)cc3)ncc2Cl)c1`, the mitochondrial superoxide is 1.54 ± 0.047.
In the case of `CNC(=O)c1ccc(C)c(-n2c(C)cc(OCc3ccc(F)cc3F)c(Br)c2=O)c1`, the mitochondrial superoxide is 1.33 ± 0.056.
`CC(C)n1nc(-c2ccc3oc(N)nc3c2)c2c(N)ncnc21` showed a mitochondrial superoxide of 1.34 ± 0.018.
The compound `CC[C@@H]1C(=O)N(C)c2cnc(Nc3ccc(C(=O)NC4CCN(C)CC4)cc3OC)nc2N1C1CCCC1` returned a mitochondrial superoxide of 1.14 ± 0.063.
`COc1cc2ncnc(Nc3ccc(F)c(Cl)c3)c2cc1NC(=O)/C=C/CN1CCCCC1` yielded a mitochondrial superoxide of 1.22 ± 0.031.
Compound `CCN1CCN(Cc2ccc(-c3cc4c(N[C@H](C)c5ccccc5)ncnc4[nH]3)cc2)CC1` showed a mitochondrial superoxide of 1.08 ± 0.019.
Turning to `CN(C)c1ccc(-c2nc3ncc(Cl)c(N4CCN(CC(=O)Nc5nccs5)CC4)c3[nH]2)cc1`, the mitochondrial superoxide stood at 1.21 ± 0.037.
Consider `O=C(Cc1ccc(-c2ccc(OCCN3CCOCC3)cc2)cn1)NCc1ccccc1`, for which the mitochondrial superoxide amounted to 1.31 ± 0.1.
In the case of `CC(C)(C)NS(=O)(=O)c1cncc(-c2cc(F)c3nc(N)nn3c2)c1`, the mitochondrial superoxide was determined as 1.09 ± 0.021.
Consider `COc1cc2ncnc(Nc3ccc(F)c(Cl)c3)c2cc1OCCCN1CCOCC1` [Gefitinib (ZD1839)], for which the mitochondrial superoxide came out at 1.6 ± 0.048.
